Reference: PubChem BioAssay (Tox21)
Inconclusive results are not listed. Calls of active or inactive are those of the source. The call rests on the fitted dose curve; in most records, active means well fitted curve in the direction sought with a large enough effect in the repeat runs; inconclusive means weak or mixed curves; inactive means no such curve, though single readings can be large; an effect the other way counts as inactive or inconclusive.

Tests used:
[1] = A CellTox Green Cytotoxicity Assay to monitor cytotoxicity in HEK293 cells - 40 hour (AID 1224871); further: nearly all actives have a fitted effect of over 45% in size; further: potency means the concentration at half of the fitted maximal effect
Procedure, shortened: (§1)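 Cells (HEK293, 600/well) and dye reagent are dispensed together. After 5 h at 37 C, 23 nL compound is pinned in. Plates stay at 37 C for 40 h with fluorescence read at 0h, 8h, 16h, 24h, 32h and 40h.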

[2] = qHTS RealTime-Glo MT Cell Viability Assay in HEK293 cells - 16 hour (AID 1224872); further: nearly all actives have a fitted effect of over 50% in size; further: potency means the concentration at half of the fitted maximal effect
Procedure, shortened: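 Assay medium contained NanoLuc luciferase plus cell-permeant prosubstrate, added with HEK293 cells at 600 cells/well. After 5 h at 37 C/5% CO2 compounds were added; plates stayed at 37 C for 40 h with serial luminescence reads.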

[3] = qHTS RealTime-Glo MT Cell Viability Assay in HepG2 cells - 8 hour (AID 1224873); further: nearly all actives have a fitted effect of over 55% in size
Procedure, shortened: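 HepG2 cells mixed with RealTime-Glo MT reagents (NanoLuc plus cell-permeant prosubstrate) were seeded at 600 cells/well, incubated 5 h at 37 C/5% CO2, then pinned with compounds in DMSO; nonlytic luminescence tracked viability during 40 h treatment.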

[4] = A CellTox Green Cytotoxicity Assay to monitor cytotoxicity in HEK293 cells - 24 hour (AID 1224875); further: series mostly up to about 77 µM; nearly all actives have a fitted effect of over 45% in size
Procedure, shortened: as §1

[5] = A CellTox Green Cytotoxicity Assay to monitor cytotoxicity in HepG2 cells - 16 hour (AID 1224876); further: nearly all actives have a fitted effect of over 45% in size
Procedure, shortened: (§2)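 Cells and non-lytic dye reagent are dispensed together (600 HepG2 cells/well) and incubated 5 h before DMSO compound transfer. Kinetic fluorescence is then recorded in the same wells during 40 h at 37 C.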

[6] = qHTS RealTime-Glo MT Cell Viability Assay in HepG2 cells - 32 hour (AID 1224877); further: nearly all actives have a fitted effect of over 55% in size
Procedure, shortened: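 qHTS, HepG2, 600 cells/well, RealTime-Glo (NanoLuc + prosubstrate) added with cells; 5 h preincubation; DMSO compound addition; 37 C; luminescence at 0/8/16/24/32/40 h.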

[7] = A CellTox Green Cytotoxicity Assay to monitor cytotoxicity in HepG2 cells - 24 hour (AID 1224878); further: nearly all actives have a fitted effect of over 45% in size
Procedure, shortened: as §2

[8] = A CellTox Green Cytotoxicity Assay to monitor cytotoxicity in HepG2 cells - 40 hour (AID 1224879); further: nearly all actives have a fitted effect of over 40% in size; further: potency means the concentration at half of the fitted maximal effect
Procedure, shortened: as §2

[9] = qHTS RealTime-Glo MT Cell Viability Assay in HEK293 cells - 0 hour (AID 1224880); further: nearly all actives have a fitted effect of over 45% in size; further: potency means the concentration at half of the fitted maximal effect
Procedure, shortened: (§3)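 Real-time viability in HEK293: signal arises when living cells convert a prosubstrate for NanoLuc in the medium, so luminescence tracks viable cell number. Compound (23 nL, DMSO) added 5 h post-seeding; kinetic reads at 0–40 h, 37 C.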

[10] = qHTS RealTime-Glo MT Cell Viability Assay in HEK293 cells - 40 hour (AID 1224874); details: RealTime-Glo luminescence; max response: stronger effect = lower value; further: nearly all actives have a fitted effect of over 50% in size; further: potency means the concentration at half of the fitted maximal effect
Procedure, shortened: as §3
On the % scale 0 is the no-effect control and ±100 the full control effect.

Nc1ccc(S(=O)(=O)O)cc1
inactive: Potency [1] | Potency [2] | Potency [3] | Potency [4] | Potency [5] | Potency [6] | Potency [7] | Potency [8] | Potency [9]

O=C(CS)OCCOC(=O)CS
inactive: Potency [1] | Potency [2] | Potency [3] | max response [10] 0.141% | Potency [4] | Potency [6] | Potency [7] | Potency [8] | Potency [9]

C/C=C(\C)C(=O)OCCC(C)CCC=C(C)C (configuration not stated)
inactive: Potency [1] | Potency [2] | Potency [3] | Potency [4] | Potency [5] | Potency [6] | Potency [7] | Potency [8] | Potency [9]

CC(C)CCCCCCOC(=O)CCCCC(=O)OCCCCCCC(C)C
inactive: Potency [1] | Potency [2] | Potency [3] | Potency [4] | Potency [5] | Potency [6] | Potency [7] | Potency [8] | Potency [9]

C[C@]12CCC(=O)C=C1C=C[C@@H]1[C@@H]2CC[C@@]2(C)[C@H]1CC[C@@]21CCC(=O)O1
inactive: Potency [1] | Potency [2] | Potency [3] | max response [10] -25.7% | Potency [4] | Potency [6] | Potency [7] | Potency [8] | Potency [9]

O=C(NCCCN1CCOCC1)c1ccc(Cl)cc1
inactive: Potency [1] | Potency [2] | Potency [3] | max response [10] 7.84% | Potency [4] | Potency [5] | Potency [6] | Potency [8] | Potency [9]

OC/C(Br)=C(\Br)CO
inactive: Potency [1] | Potency [2] | Potency [3] | max response [10] 0.37% | Potency [5] | Potency [6] | Potency [7] | Potency [8] | Potency [9]

Cn1c(=O)c2c(ncn2CC(=O)O)n(C)c1=O
inactive: Potency [1] | Potency [2] | Potency [3] | max response [10] 1.42% | Potency [4] | Potency [6] | Potency [7] | Potency [8] | Potency [9]

c1cc[c]([Bi]([c]2ccccc2)[c]2ccccc2)cc1
inactive: Potency [1] | Potency [2] | Potency [3] | Potency [4] | Potency [5] | Potency [6]

CN(C(=O)C(Cl)Cl)c1ccc(OC(=O)c2ccco2)cc1
inactive: Potency [1] | Potency [2] | Potency [3] | max response [10] -3.14% | Potency [4] | Potency [6] | Potency [7] | Potency [8] | Potency [9]

C/C(=N/NC(=O)c1ccncc1)C(=O)O
inactive: Potency [1] | Potency [2] | Potency [3] | max response [10] 0.452% | Potency [4] | Potency [6] | Potency [7] | Potency [8] | Potency [9]

CC(C)(C)CC(C)(C)c1ccc(OCCO)cc1
active: Potency [1] 48.7 µM | Potency [2] 6.88 µM | Potency [10] 4.87 µM
inactive: Potency [3] | Potency [5] | Potency [6] | Potency [7] | Potency [8] | Potency [9]

CCC(C(=O)OCCOCCN(CC)CC)c1ccccc1 (configuration not stated)
inactive: Potency [1] | Potency [2] | Potency [3] | max response [10] 4.17% | Potency [4] | Potency [6] | Potency [7] | Potency [8] | Potency [9]

CCCCC(CC)COC(=O)COc1ccc(Cl)cc1C (configuration not stated)
inactive: Potency [1] | Potency [2] | Potency [3] | Potency [4] | Potency [5] | Potency [6] | Potency [7] | Potency [8] | Potency [9]

O=C(O)c1cccnc1C(=O)O
inactive: Potency [1] | Potency [2] | Potency [3] | max response [10] -1.78% | Potency [4] | Potency [5] | Potency [6] | Potency [8] | Potency [9]

C1COCO1
inactive: Potency [1] | Potency [2] | Potency [3] | Potency [4] | Potency [5] | Potency [6] | Potency [7] | Potency [8] | Potency [9]

CCCOc1ccc(S(=O)(=O)N2CCN(CC)CC2)cc1-c1nc2c(CC)n(Cc3ccccn3)nc2c(=O)[nH]1
inactive: Potency [1] | Potency [2] | Potency [3] | Potency [4] | Potency [5] | Potency [6] | Potency [7] | Potency [8] | Potency [9]

CNC(=O)N(c1ccccc1)c1ccccc1
inactive: Potency [1] | Potency [2] | Potency [3] | Potency [4] | Potency [5] | Potency [6] | Potency [7] | Potency [8] | Potency [9]

CO[Si](C)(OC)OC
inactive: Potency [1] | Potency [2] | Potency [3] | max response [10] 2.67% | Potency [4] | Potency [6] | Potency [7] | Potency [9]

Cc1ccccc1N1C(=O)c2cc(S(N)(=O)=O)c(Cl)cc2NC1C (configuration not stated)
inactive: Potency [1] | Potency [2] | Potency [3] | max response [10] -9.78% | Potency [4] | Potency [5] | Potency [6] | Potency [8] | Potency [9]

CC1(C)C2=CCCC(C)(C)[C@]23CC[C@H]1C3
inactive: Potency [2] | Potency [3] | max response [10] -11.7% | Potency [4] | Potency [6]
active: Potency [1] 38.9 µM | Potency [9] 24.5 µM

OC(CCCN1CCCCC1)(c1ccccc1)c1ccccc1
inactive: Potency [1] | Potency [2] | Potency [3] | max response [10] 0.842% | Potency [4] | Potency [6] | Potency [7] | Potency [8] | Potency [9]

c1ccc(COCc2ccccc2)cc1
inactive: Potency [1] | Potency [2] | Potency [3] | max response [10] 16.4% | Potency [4] | Potency [6] | Potency [7] | Potency [8] | Potency [9]

CCC(=O)Oc1ccc(/C(CC)=C(\CC)c2ccc(OC(=O)CC)cc2)cc1
inactive: Potency [1] | Potency [3] | Potency [4] | Potency [6] | Potency [7] | Potency [8] | Potency [9]
active: Potency [2] 24.5 µM | Potency [10] 17.4 µM

Nc1ccc(C(=O)OCCCOC(=O)c2ccc(N)cc2)cc1
active: Potency [2] 49 µM
inactive: Potency [1] | Potency [3] | Potency [4] | Potency [5] | Potency [6] | Potency [7] | Potency [8] | Potency [9]

CCNC(=O)N1CCN(CCCC(c2ccc(F)cc2)c2ccc(F)cc2)CC1
active: Potency [2] 16.9 µM | Potency [10] 16.9 µM | Potency [8] 21.3 µM
inactive: Potency [1] | Potency [3] | Potency [4] | Potency [6] | Potency [9]

Nc1ccc(Cl)cc1[N+](=O)[O-]
inactive: Potency [1] | Potency [2] | Potency [3] | Potency [4] | Potency [5] | Potency [6] | Potency [7] | Potency [8] | Potency [9]

CCOCCn1c(C2CCN(CCc3ccc(C(C)(C)C(=O)O)cc3)CC2)nc2ccccc21
inactive: Potency [1] | Potency [2] | Potency [3] | max response [10] 0.952% | Potency [4] | Potency [6] | Potency [9]

Cc1nccn1-c1ccc(Sc2cccc(C3(C(N)=O)CCOCC3)c2)cc1
inactive: Potency [1] | Potency [3] | Potency [4] | Potency [5] | Potency [7] | Potency [9]
active: Potency [2] 1.38 µM | Potency [10] 1.23 µM

CC1=C(/C=C/C(C)=C\C=C\C(C)=C\C(=O)O)C(C)(C)CCC1
active: Potency [1] 49 µM
inactive: Potency [2] | Potency [3] | max response [10] -21.3% | Potency [5] | Potency [7] | Potency [9]

CCOC(=O)OCC
inactive: Potency [1] | Potency [2] | Potency [3] | max response [10] 7.38% | Potency [4] | Potency [6] | Potency [7] | Potency [8] | Potency [9]

CCCCC(=O)O[C@]1(C(=O)CO)CC[C@H]2[C@@H]3CCC4=CC(=O)CC[C@]4(C)[C@H]3[C@@H](O)C[C@@]21C
inactive: Potency [1] | Potency [2] | Potency [3] | Potency [4] | Potency [5] | Potency [6] | Potency [7] | Potency [8]

COc1cc2c(cc1OC)-c1cc(=Nc3c(C)cc(C)cc3C)n(C)c(=O)n1CC2
active: Potency [8] 21.3 µM
inactive: Potency [1] | Potency [2] | Potency [3] | Potency [4] | Potency [5] | Potency [6] | Potency [7] | Potency [9]

C=C(C)C(=O)OCCOC(=O)CC(C)=O
inactive: Potency [1] | Potency [2] | Potency [3] | Potency [4] | Potency [6] | Potency [7] | Potency [8] | Potency [9]
